Measurements as given in PubChem BioAssay AID1159580 (chemical genetic matrix, 2015).
Screen size: about 5,500 compounds; about 2,000 (36%) were called active. Inconclusive results (about 18%) are left out. Rule as the data show it: active = normalized growth mostly below about 0.91 (no sharp cut-off); inconclusive = no clear call, values can overlap the other calls; inactive = mostly above about 0.92. The list shows a part of the results.

Assay: chemical genetic growth profiling, strain panel (AID 1159580);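 also: tested at 20 µM; growth read once vehicle control cultures reached saturation at 30 °C; 1 = growth at the plate median or of vehicle wells; lower values mean less growth of the strain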
Conditions: S. cerevisiae deletion strains, growth OD
[1] = locus YAL013W, strain DEP1, stronger effect = lower value
[2] = locus YCL061C, strain MRC1, stronger effect = lower value
[3] = locus YHR030C, strain SLT2, stronger effect = lower value
[4] = locus YMR263W, strain SAP30, stronger effect = lower value
[5] = locus YNL153C, strain GIM3, stronger effect = lower value
[6] = locus YNL322C, strain KRE1, stronger effect = lower value
[7] = locus YAL021C, strain ccr4, stronger effect = lower value
[8] = locus YAL026C, strain drs2, stronger effect = lower value
[9] = locus YAL030W, strain snc1, stronger effect = lower value
[10] = locus YBL061C, strain skt5, stronger effect = lower value
[11] = locus YBR009C, strain hhf1, stronger effect = lower value
[12] = locus YBR023C, strain chs3, stronger effect = lower value
[13] = locus YBR171W, strain sec66, stronger effect = lower value
[14] = locus YBR231C, strain swc5, stronger effect = lower value
[15] = locus YBR279W, strain paf1, stronger effect = lower value
[16] = locus YCL011C, strain gbp2, stronger effect = lower value
[17] = locus YCL016C, strain dcc1, stronger effect = lower value
[18] = locus YCL069W, strain vba3, stronger effect = lower value
[19] = locus YCR088W, strain abp1, stronger effect = lower value
[20] = locus YDL005C, strain med2, stronger effect = lower value
[21] = locus YDL040C, strain nat1, stronger effect = lower value
[22] = locus YDR001C, strain nth1, stronger effect = lower value
[23] = locus YDR069C, strain doa4, stronger effect = lower value
[24] = locus YDR137W, strain rgp1, stronger effect = lower value
[25] = locus YDR159W, strain sac3, stronger effect = lower value
[26] = locus YDR297W, strain sur2, stronger effect = lower value
[27] = locus YDR334W, strain swr1, stronger effect = lower value
[28] = locus YDR335W, strain msn5, stronger effect = lower value
[29] = locus YDR392W, strain spt3, stronger effect = lower value
[30] = locus YEL003W, strain gim4, stronger effect = lower value
[31] = locus YEL037C, strain rad23, stronger effect = lower value
[32] = locus YEL061C, strain CIN8 (second series), stronger effect = lower value
[33] = locus YER015W, strain faa2, stronger effect = lower value
[34] = locus YER016W, strain bim1, stronger effect = lower value
[35] = locus YER111C, strain swi4, stronger effect = lower value
[36] = locus YER155C, strain BEM2 (second series), stronger effect = lower value
[37] = locus YFR010W, strain ubp6, stronger effect = lower value
[38] = locus YGL167C, strain pmr1, stronger effect = lower value
[39] = locus YGL173C, strain kem1, stronger effect = lower value
[40] = locus YGL227W, strain vid30, stronger effect = lower value
[41] = locus YGL240W, strain doc1, stronger effect = lower value
[42] = locus YGL253W, strain hxk2, stronger effect = lower value
[43] = locus YHR013C, strain ard1, stronger effect = lower value
[44] = locus YHR027C, strain rpn1, stronger effect = lower value
[45] = locus YHR142W, strain chs7, stronger effect = lower value
[46] = locus YJL092W, strain hpr5, stronger effect = lower value
[47] = locus YJL095W, strain BCK1 (second series), stronger effect = lower value
[48] = locus YJL115W, strain asf1, stronger effect = lower value
[49] = locus YJL129C, strain trk1, stronger effect = lower value
[50] = locus YJL154C, strain vps35, stronger effect = lower value
[51] = locus YJL164C, strain tpk1, stronger effect = lower value
[52] = locus YJL166W, strain qcr8, stronger effect = lower value
[53] = locus YKL160W, strain elf1, stronger effect = lower value
[54] = locus YKR026C, strain gcn3, stronger effect = lower value
[55] = locus YKR091W, strain srl3, stronger effect = lower value
[56] = locus YLL001W, strain dnm1, stronger effect = lower value
[57] = locus YLL026W, stronger effect = lower value
[58] = locus YLL041C, strain sdh2, stronger effect = lower value
[59] = locus YLR027C, strain aat2, stronger effect = lower value
[60] = locus YLR221C, strain rsa3, stronger effect = lower value
[61] = locus YLR258W, strain gsy2, stronger effect = lower value
[62] = locus YLR262C, strain YPT6 (second series), stronger effect = lower value
[63] = locus YLR320W, strain mms22, stronger effect = lower value
[64] = locus YLR342W, strain FKS1, stronger effect = lower value
[65] = locus YLR357W, strain rsc2, stronger effect = lower value
[66] = locus YLR370C, strain arc18, stronger effect = lower value
[67] = locus YLR384C, strain iki3, stronger effect = lower value
[68] = locus YML120C, strain ndi1, stronger effect = lower value
[69] = locus YMR058W, strain fet3, stronger effect = lower value
[70] = locus YMR125W, strain sto1, stronger effect = lower value
[71] = locus YMR129W, stronger effect = lower value
[72] = locus YMR205C, strain PFK2, stronger effect = lower value
[73] = locus YMR231W, strain pep5, stronger effect = lower value
[74] = locus YNL071W, strain lat1, stronger effect = lower value
[75] = locus YNL209W, strain ssb2, stronger effect = lower value
[76] = locus YNL248C, strain rpa49, stronger effect = lower value
[77] = locus YNL322C, strain KRE1 (second series), stronger effect = lower value
[78] = locus YNR049C, strain mso1, stronger effect = lower value
[79] = locus YOR001W, strain rrp6, stronger effect = lower value
[80] = locus YOR070C, strain gyp1, stronger effect = lower value
[81] = locus YOR080W, strain dia2, stronger effect = lower value
[82] = locus YOR083W, strain WHI5, stronger effect = lower value
[83] = locus YOR106W, strain vam3, stronger effect = lower value
[84] = locus YOR265W, strain rbl2, stronger effect = lower value
[85] = locus YOR270C, strain vph1, stronger effect = lower value
[86] = locus YOR290C, strain snf2, stronger effect = lower value
[87] = locus YPL051W, strain arl3, stronger effect = lower value
[88] = locus YPL078C, strain atp4, stronger effect = lower value
[89] = locus YPL106C, strain sse1, stronger effect = lower value
[90] = locus YPL240C, strain hsp82, stronger effect = lower value

Measured: normalized growth

NC1=C(c2ccccc2)C(=O)NC1=O
inactive: [1] 1.01 | locus YBR229C, strain ROT2, stronger effect = lower value 1.05 | [2] 1.03 | locus YDL101C, strain DUN1, stronger effect = lower value 0.993 | locus YDR150W, strain NUM1, stronger effect = lower value 0.991 | locus YEL061C, strain CIN8, stronger effect = lower value 0.999 | locus YGR078C, strain PAC10, stronger effect = lower value 0.998 | locus YGR229C, strain SMI1, stronger effect = lower value 1.01 | [3] 1.02 | locus YHR087W, strain rtc3, stronger effect = lower value 0.988 | locus YJR043C, strain POL32, stronger effect = lower value 1.01 | locus YJR075W, strain HOC1, stronger effect = lower value 0.95 | locus YLR039C, strain RIC1, stronger effect = lower value 1.02 | locus YLR058C, strain SHM2 (second series), stronger effect = lower value 1.02 | locus YLR085C, strain ARP6, stronger effect = lower value 0.946 | locus YLR262C, strain YPT6, stronger effect = lower value 1.01 | locus YML094W, strain GIM5, stronger effect = lower value 0.993 | locus YMR219W, strain ESC1, stronger effect = lower value 0.984 | [4] 1.01 | locus YNL128W, strain TEP1, stronger effect = lower value 1.03 | [5] 1 | locus YNL298W, strain CLA4 (second series), stronger effect = lower value 0.996 | [6] 1 | locus YNR030W, strain Alg12, stronger effect = lower value 0.989 | locus YPL055C, strain LGE1, stronger effect = lower value 0.994 | locus YPL241C, strain CIN2, stronger effect = lower value 1.01 | locus YPR135W, strain CTF4, stronger effect = lower value 0.974

CCCCCCCCCCCCCCCCCCOC[C@H](COP(=O)([O-])OCC[N+](C)(C)C)OC
inactive: [1] 1 | locus YAL040C, strain CLN3, stronger effect = lower value 1.04 | locus YCL061C, strain MRC1 (second series), stronger effect = lower value 1.02 | locus YDR363W, strain ESC2, stronger effect = lower value 0.992 | locus YER002W, strain NOP16, stronger effect = lower value 1.04 | [4] 0.998 | locus YMR307W, strain GAS1, stronger effect = lower value 1 | [5] 0.997 | locus YNL175C, strain NOP13, stronger effect = lower value 1.05 | locus YNL197C, strain WHI3, stronger effect = lower value 1.01 | locus YNL224C, strain SQS1, stronger effect = lower value 1.04 | [6] 0.988 | locus YOR083W, strain WHI5 (second series), stronger effect = lower value 1.02

CCCCCCCC/C=C/CCCCCCCCOP(=O)([O-])OCC[N+](C)(C)C
active: [7] 0.0587 | [8] 0.0561 | [9] 0.053 | [10] 0.0558 | [11] 0.0546 | [12] 0.0583 | [13] 0.0745 | [14] 0.0586 | [15] 0.0563 | [16] 0.0519 | [17] 0.0586 | [2] 0.0589 | [18] 0.0556 | [19] 0.0562 | [20] 0.0694 | [21] 0.0556 | [22] 0.0555 | [23] 0.0593 | [24] 0.105 | [25] 0.0716 | locus YDR195W, strain ref2 0.0966 | [26] 0.0533 | [27] 0.0581 | [28] 0.0561 | [29] 0.0625 | [30] 0.0513 | [31] 0.0533 | [32] 0.0564 | [33] 0.0609 | [34] 0.0567 | [35] 0.0743 | [36] 0.0793 | [37] 0.0589 | [38] 0.0691 | [39] 0.0671 | [40] 0.0578 | [41] 0.0658 | [42] 0.0494 | [43] 0.0918 | [44] 0.0597 | [45] 0.0608 | [46] 0.0556 | [47] 0.0534 | [48] 0.0664 | [49] 0.0759 | [50] 0.0613 | [51] 0.0536 | [52] 0.0552 | locus YJL187C, strain SWE1, stronger effect = lower value 0.055 | [53] 0.0575 | [54] 0.0565 | [55] 0.0556 | [56] 0.0557 | [57] 0.0528 | [58] 0.0534 | [59] 0.0482 | [60] 0.0536 | [61] 0.0544 | [62] 0.0801 | [63] 0.066 | [64] 0.0588 | [65] 0.106 | [66] 0.056 | [67] 0.0574 | [68] 0.0534 | [69] 0.0555 | [70] 0.062 | [71] 0.0548 | [72] 0.0726 | [73] 0.065 | [74] 0.0563 | [75] 0.0577 | [76] 0.0552 | [77] 0.0595 | [78] 0.0525 | [79] 0.0584 | [80] 0.0589 | [81] 0.0596 | [82] 0.0554 | [83] 0.0591 | [84] 0.0537 | [85] 0.072 | [86] 0.0546 | [87] 0.0574 | [88] 0.058 | [89] 0.0823 | [90] 0.054

CCCCCCCCCCCCCCCCOP(=O)([O-])OCC[N+](C)(C)C
active: [7] 0.0619 | [8] 0.0625 | [9] 0.0575 | [10] 0.0614 | [11] 0.0673 | [12] 0.0636 | [13] 0.0767 | [14] 0.0637 | [15] 0.0644 | [16] 0.0569 | [17] 0.0649 | [2] 0.0638 | [18] 0.0585 | [19] 0.0589 | [20] 0.0739 | [21] 0.062 | [22] 0.0559 | [23] 0.0612 | [24] 0.105 | [25] 0.0874 | locus YDR195W, strain ref2 0.133 | [26] 0.0626 | [27] 0.0607 | [28] 0.0579 | [29] 0.0822 | [30] 0.0548 | [31] 0.0549 | [32] 0.0587 | [33] 0.0638 | [34] 0.0622 | [35] 0.0695 | [36] 0.0842 | [37] 0.0648 | [38] 0.0766 | [39] 0.082 | [40] 0.0637 | [41] 0.0747 | [42] 0.0509 | [43] 0.14 | [44] 0.0701 | [45] 0.0698 | [46] 0.0564 | [47] 0.0584 | [48] 0.0702 | [49] 0.0808 | [50] 0.0578 | [51] 0.0591 | [52] 0.061 | [53] 0.0625 | [54] 0.0625 | [55] 0.072 | [56] 0.0583 | [57] 0.0591 | [58] 0.058 | [59] 0.0551 | [60] 0.0588 | [61] 0.0598 | [62] 0.0755 | [63] 0.0754 | [64] 0.0648 | [65] 0.121 | [66] 0.062 | [67] 0.0585 | [68] 0.0597 | [69] 0.0574 | [70] 0.075 | [71] 0.0586 | [72] 0.0871 | [73] 0.173 | [74] 0.0608 | [75] 0.0625 | [76] 0.0698 | [77] 0.0641 | [78] 0.0585 | [79] 0.0712 | [80] 0.0615 | [81] 0.0657 | [82] 0.0753 | [83] 0.0675 | [84] 0.0614 | [85] 0.093 | [86] 0.069 | [87] 0.0646 | [88] 0.0596 | [89] 0.0983 | [90] 0.0574
inactive: [3] 0.971 | locus YHR079C, strain IRE1, stronger effect = lower value 0.967 | locus YJL095W, strain BCK1, stronger effect = lower value 0.985 | locus YJR066W, strain TOR1, stronger effect = lower value 0.915 | locus YLR113W, strain HOG1, stronger effect = lower value 1.07 | locus YNL183C, strain NPR1, stronger effect = lower value 0.912 | locus YOR231W, strain MKK1, stronger effect = lower value 0.953 | locus YPL256C, strain CLN2, stronger effect = lower value 1.01
